A number with no mark means an inactive call. The source made the active and inactive calls. Calls come from the whole dose curve; as a rule, active = well fitted curve in the direction sought with a large enough effect in the repeat runs; inconclusive = weak or mixed curves; inactive = flat fitted curve, though single readings scatter.
assay: qHTS assay to test for compound auto fluorescence at 535 nm (green) in HepG2 cells (AID 720675); details: green autofluorescence 485/535 nm, 1 h; series mostly up to 91.3 µM; fluorescence, % of fluorescein control: at the top concentration
From the text: National Center for Advancing Translational Sciences [NCATS]
NIH Chemical Genomics Center [NCGC]
U.S. Environmental Protection Agency [EPA]
National Institutes of Environmental Health Sciences [NIEHS]
National Toxicology Program [NTP]
U.S. Food and Drug Administration [FDA]
Compound auto fluorescence often interferes with screening of the compound library against various biological targets and signaling pathways. Some of these compounds may have fluorophoric properties. Such properties may interfere with the assay outputs resulting in false positives and/or negatives. To decrease such complications and ensure the compound activities are relevant in terms of biological response, the Tox21 10K compound library was screened for auto fluorescence.
From the fluorophores used as reporter signals in our screening assays, the auto fluorescence equivalencies of compounds against three fluorophores have been evaluated: Triamterene, Fluorescein and Rose Bengal sodium for blue, green and red fluorescence, respectively. The fluorescence intensities were measured using Excitation/Emission wavelengths at 405/460nm, 485/535nm and 540/590nm for blue, green and red labels, respectively. This assay includes the green fluorescence data.
Tox21 Assay Protocol Summary:
2,000 HepG2 cells in 5 uL of culture medium (MEM containing 10% FBS) per well were dispensed into black wall/clear bottom 1536-well plates using a Multidrop Combi Dispenser (ThermoFisher Scientific, Waltham, MA). The assay plates were incubated overnight at 37 C to allow cell attachment to the well bottom, followed by the transfer of 23 nL compound or DMSO vehicle by a pintool work station (Kalypsys , San Diego, CA). After the assay plates were incubated for 1 hr at 37 C and 5% CO2, fluorescence intensities in the assay plates were measured by an Envision (PerkinElmer, Shelton, CT) plate reader using three labels for measuring blue, green and red fluorescence at […] 460, 535 and 590 nm respectively.
% is set by controls: 0 for no effect and ±100 for the full control effect.

SMILES | fluorescence, % of fluorescein control | outcome
CCOC(=O)CCl | 0.106% | 
CC(C)N(Cc1ccccc1)C(=O)C(C)(C)C | -0.0101% | 
ClCCCCl | 0.0068% [at 95.7 µM] | 
CC(C)(O)C(Cl)(Cl)Cl | 0.167% [at 46 µM] | 
CCCCCCCCBr | 0.0871% | 
CCOC(=O)CC(SP(=S)(OC)OC)C(=O)OCC (stereo not given) |  | inactive
O=C1CC(=O)NC(=O)N1 | -0.0565% | 
CCOC(=O)COc1ccc(Cl)cc1Cl | -0.0238% | 
OCC(Cl)CCl (stereo not given) | -0.0014% | 
OP(O)c1ccccc1 | 0.136% [at 95.7 µM] | 
CC(C)(C1CCC(O)CC1)C1CCC(O)CC1 (stereo not given) | 0.0554% | 
CC[C@@H](CO)NC(=O)[C@@H]1C=C2c3cccc4c3c(cn4C)C[C@H]2N(C)C1 | 0.664% [at 46 µM] | 
COC1=CC(=O)O[C@@H](/C=C/c2ccccc2)C1 | -0.036% [at 95.7 µM] | 
CC[C@H](N)c1ccccc1 | 0.0446% | 
CCOP(=O)(CN(CCO)CCO)OCC | 0.0655% | 
ClC1=C(Cl)C2(Cl)C(CBr)CC1(Cl)C2(Cl)Cl (stereo not given) |  | inactive
COc1ccc(C=O)cc1O | -0.0784% | 
C=C(C)[C@H]1CN[C@H](C(=O)O)[C@H]1CC(=O)O | 0.0372% [at 46 µM] | 
NNC(N)=O | -0.0041% [at 95.7 µM] | 
O=C(O)c1c(Cl)ccc2cc(Cl)cnc12 | 0.0938% | 

SMILES | fluorescence, % of fluorescein control | outcome
NCCOS(=O)(=O)O | 0.135% | 
CCCCOC(C)=O | 0.0629% [at 95.7 µM] | 
CC(C)[N+](C)(CCC(C(N)=O)(c1ccccc1)c1ccccc1)C(C)C | -0.0469% [at 18.6 µM] | 
CS(=O)(=O)c1ccc(C(=O)C2C(=O)CCCC2=O)c(Cl)c1COCC(F)(F)F | -0.0044% | 
CCCOC(=O)Cc1ccc(OCC(=O)N(CC)CC)c(OC)c1 | -0.0454% [at 46 µM] | 
CC[C@@H](CO)NC(=O)[C@@H]1C=C2c3cccc4[nH]cc(c34)C[C@H]2N(C)C1 | 1.83% [at 46 µM] | 
O=C(Cl)CCl | -0.0439% | 
C=CCCC#N | 0.0184% | 
CCC(=O)c1ccc(Cl)cc1 | 0.0383% | 
BrCC1CO1 (stereo not given) | 0.0038% | 
Cc1ccc(S(=O)(=O)N[C@@H](CCCCN)C(=O)CCl)cc1 | 0.14% [at 46 µM] | 
CN=CNc1ccc(C)cc1C | 0.142% | 
NNCc1ccccc1 | 0.0234% [at 95.7 µM] | 
CCC(=O)OC1(c2ccccc2)CCN(C)CC1 | -0.0229% [at 95.7 µM] | 
Brc1c(Br)c(Br)c(Br)c(Br)c1Br | 0.0147% [at 3.72 µM] | 
C/C(=N\NC(=O)Nc1cc(F)cc(F)c1)c1ncccc1C(=O)O | 0.0613% | 
O=C1C2CC=CCC2C(=O)N1SC(Cl)(Cl)Cl (stereo not given) |  | inactive
Clc1ccc(C(Cl)(Cl)Cl)cn1 | -0.0909% | 
CC(Cc1ccccc1)NCCn1cnc2c1c(=O)n(C)c(=O)n2C (stereo not given) | -0.186% | 
CS(=O)(=O)Cl | -0.12% [at 95.7 µM] | 
